Data on 18 compounds can be found in the supplement of paper PMC13094657.

Counter-ions that a name gives are not always drawn. ± gives the standard deviation of the averaged measurements.
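Note: viability of the cells left after supernatant collection, read with Deep Blue dye added for 4 h, as absorbance at 570 nm minus 600 nm.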

This assay concerns MDA-MB-231. Kind of assay: cell viability relative to vehicle unstimulated control (fraction); higher = more viable cells. As to conditions: pre-treatment time: 18 h then 24 h IFNg/TNF.
As to `CC(=O)O[C@@]12C[C@@H](C)[C@@]3(O)[C@@H](C=C(CO)C[C@]4(O)C(=O)C(C)=C[C@@H]34)[C@@H]1C2(C)C` [Prostratin] (compound dose: 10 uM), the cell viability stood at 1.31 ± 0.36.
Turning to `CN1[C@@H]2C[C@@H](OC(=O)[C@H](CO)c3ccccc3)C[C@H]1[C@@H]1O[C@@H]12` [Scopolamine hydrobromide] (compound dose: 10 uM), the cell viability is 0.983 ± 0.025.
Consider `CC(C)=CCCC(C)(O)C1CCC2(C)C1C(O)CC1C3(C)CCC(OC4OC(CO)C(O)C(O)C4O)C(C)(C)C3CCC12C` [20(R)-Ginsenoside Rh2] (compound dose: 10 uM), for which the cell viability was 1.08 ± 0.052.
To `C[C@@]12C[C@@H](c3ccoc3)OC(=O)[C@@H]1CC[C@]1(C)[C@H]2[C@@H]2C=C[C@@]1(O)C(=O)O2` [Columbin] (compound dose: 10 uM) belongs 0.9915 ± 0.0091.
On to `CCCCCCCCCCCCCC(=O)O[C@@H]1[C@@H](C)[C@@]2(O)[C@@H](C=C(CO)C[C@]3(O)C(=O)C(C)=C[C@@H]23)[C@@H]2C(C)(C)[C@]12OC(C)=O` [12-O-tetradecanoyl phorbol-13-acetate] (compound dose: 10 uM), for which the cell viability is 1.06 ± 0.043.
In the case of `CC(=O)OC(C)(C)/C=C/C(=O)[C@](C)(O)[C@H]1[C@H](O)C[C@@]2(C)[C@@H]3CC=C4[C@H](C[C@H](O)C(=O)C4(C)C)[C@]3(C)C(=O)C[C@]12C` [Cucurbitacin B] (compound dose: 10 uM), the cell viability was found to be 0.396 ± 0.061.
In the case of `COC(=O)[C@]1(C)CC[C@]2(C)CC[C@]3(C)C4=CC=C5C(=CC(=O)C(O)=C5C)[C@]4(C)CC[C@@]3(C)[C@@H]2C1` [Pristimerin] (compound dose: 10 uM), the cell viability was -0.0372 ± 0.0069.
Take `CC1=C[C@@H]2C(=O)[C@]3(C=C(C)[C@H](O)[C@@]3(O)[C@@H]1O)[C@H](C)C[C@@H]1[C@H]2C1(C)C` [20-Deoxyingenol] (compound dose: 10 uM): the cell viability stood at 0.975 ± 0.11.
In the case of `COc1cc(C[C@H]2C(=O)OC[C@@H]2Cc2ccc3c(c2)OCO3)cc(OC)c1OC` [Yatein] (compound dose: 10 uM), the cell viability was found to be 0.9961 ± 0.0012.
On to `Cc1cc(O)c2c(=O)c3c(O)cc(O)c4c5c(O)cc(O)c6c(=O)c7c(O)cc(C)c8c1c2c(c34)c(c78)c65` [Hypericin] (compound dose: 10 uM), for which the cell viability is 0.0887 ± 0.085.
In the case of `CC(C)=CCC[C@](C)(O)[C@H]1CC[C@]2(C)[C@@H]1[C@H](O)C[C@@H]1[C@@]3(C)CC[C@H](O[C@@H]4O[C@H](CO)[C@@H](O)[C@H](O)[C@H]4O)C(C)(C)[C@@H]3CC[C@]12C` [Ginsenoside Rh2] (compound dose: 10 uM) it was 0.908 ± 0.049; in that of `C=C1[C@H](OC(=O)c2ccccc2)C[C@H]2[C@@H](/C=C(\C)C(=O)[C@@]3(OC(C)=O)C[C@H](C)[C@H](OC(=O)c4ccccc4)[C@@H]3[C@H]1OC(C)=O)C2(C)C` [Euphorbia factor L2] (compound dose: 10 uM), 1.07 ± 0.015; in that of `CC(=O)O[C@@H]1[C@H]2[C@@H](OC(=O)Cc3ccccc3)[C@@H](C)C[C@]2(OC(C)=O)C(=O)/C(C)=C/[C@@H]2[C@H](CC[C@]13CO3)C2(C)C` [Euphorbia factor L1] (compound dose: 10 uM), 1.12.
In the case of `C=C1[C@@H]2CC[C@H]3[C@]4(C)C[C@H](O[C@@H]5O[C@H](CO)[C@@H](OS(=O)(=O)O)[C@H](OS(=O)(=O)O)[C@H]5OC(=O)CC(C)C)CC(C(=O)O)(C(=O)O)[C@H]4CC[C@]3(C2)[C@H]1O` [Carboxyatractyloside (dipotassium)] (compound dose: 10 uM), the cell viability turned out to be 1.03 ± 0.071.
Consider `CC(C)[C@]12O[C@H]1[C@@H]1O[C@@]13[C@@]1(C)CCC4=C(COC4=O)[C@@H]1C[C@@H]1O[C@@]13C2=O` [Triptonide] (compound dose: 10 uM), for which the cell viability amounted to 0.637 ± 0.069.
To `COc1ccc2c3c1O[C@H]1CC(=O)C=C[C@@]31CCN(C)C2` [Galanthaminone] (compound dose: 10 uM) belongs 0.953 ± 0.034; to `COc1cc2c(c(OC)c1OC)-c1ccc(OC)c(=O)cc1[C@@H](NC(C)=O)CC2` [Colchicine] (compound dose: 10 uM), 0.802 ± 0.097; to `C=C1CC[C@H]2[C@@H](/C=C(\C)C(=O)[C@@]3(OC(C)=O)C[C@H](C)[C@H](OC(=O)Cc4ccccc4)[C@@H]3[C@H]1OC(C)=O)C2(C)C` [Deoxy euphorbia factor L1] (compound dose: 10 uM), 1.07 ± 0.074.
